The record followed here is PubChem BioAssay (EPA / NIEHS).

Common to all, as to settings: mRNA level, 48 h; actives raise or lower the signal
Read-out in assay [1]: MicroRNA 122 (MIR122), gene 406906
The assay is described as follows: LTEA_HepaRG_MIR122: Life Technologies and Expression Analysis (LTEA) Assay for MicroRNA 122 (MIR122) using HepaRG (AID 2283516). Further: the transcript read is the microRNA miR-122. Summed up:
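HepaRG, 48 h exposure, 8-pt half-log from 100 uM, 0.5% DMSO; TaqMan qRT-PCR; bidirectional fit vs DMSO.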

Read-out in assay [2]: matrix metalloproteinase-10 (MMP10), MMP10 (gene 4319)
The assay is described as follows: LTEA_HepaRG_MMP10: Life Technologies and Expression Analysis (LTEA) Assay for matrix metalloproteinase-10 (MMP10) using HepaRG (AID 2283517). The procedure, abridged:
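Gain or loss of MMP10 mRNA is fitted relative to the 0.5% DMSO vehicle. The human hepatic line HepaRG receives a 48-hour serum-free exposure, in duplicate, with a maximum concentration of 100 uM.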

Read-out in assay [3]: MYC, MYC (gene 4609)
Description: LTEA_HepaRG_MYC: Life Technologies and Expression Analysis (LTEA) Assay for MYC using HepaRG (AID 2283518). The procedure, abridged:
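Expression changes were scored by TaqMan qRT-PCR with ACTB, GAPDH and POLR2A normalization. Cultures in serum-free induction medium received duplicate 8-point concentration series, highest 100 uM, for 48 h; DMSO (0.5%) served as baseline.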

Read-out in assay [4]: Paternally Expressed 10 (PEG10), PEG10 (gene 23089)
Description: LTEA_HepaRG_PEG10: Life Technologies and Expression Analysis (LTEA) Assay for Paternally Expressed 10 (PEG10) using HepaRG (AID 2283520).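 On AC50: PEG10 transcript by qRT-PCR normalised to ACTB GAPDH and POLR2A.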 The procedure, abridged:
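Chemicals tested on HepaRG cells for 48 h, highest concentration 100 uM. PEG10 expression assessed by qRT-PCR relative to DMSO control.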

Read-out in assay [5]: Protein phosphatase 2A (PPP2R4), PTPA (gene 5524)
The assay is described as follows: LTEA_HepaRG_PPP2R4: Life Technologies and Expression Analysis (LTEA) Assay for Protein phosphatase 2A (PPP2R4) using HepaRG (AID 2283522). The procedure, abridged:
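Gene-expression endpoint in HepaRG hepatic cells: 48 h treatment across eight half-log concentrations up to 100 uM in 0.5% DMSO. PPP2R4 mRNA by qRT-PCR, normalized to three endogenous control genes.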

Read-out in assay [6]: Phosphatase and tensin (PTEN), PTEN (gene 5728)
The assay is described as follows: LTEA_HepaRG_PTEN: Life Technologies and Expression Analysis (LTEA) Assay for Phosphatase and tensin (PTEN) using HepaRG (AID 2283523). Summed up: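 Read-out is PTEN transcript level by multiplexed TaqMan qRT-PCR after 48 h chemical treatment of human HepaRG cultures in serum-free induction medium. Concentrations spanned 100 uM downward in half-log steps, 0.5% DMSO throughout; activity fitted in both directions against vehicle.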

Read-out in assay [7]: solute carrier (SLC22A1), SLC22A1 (gene 6580)
Description: LTEA_HepaRG_SLC22A1: Life Technologies and Expression Analysis (LTEA) Assay for solute carrier (SLC22A1) using HepaRG (AID 2283524).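 On AC50: TaqMan qRT-PCR normalized to ACTB GAPDH and POLR2A housekeeping genes.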 Summed up:
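HepaRG (human liver line), 48 h dosing in serum-free induction medium; 8 conc., half-log down from 100 uM, 0.5% DMSO vehicle, duplicates. Endpoint: SLC22A1 mRNA, qRT-PCR, housekeeping-normalized; gain/loss fit vs DMSO.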

Read-out in assay [8]: Pyruvate Dehydrogenase Kinase 4 (PDK4), PDK4 (gene 5166)
The assay is described as follows: LTEA_HepaRG_PDK4: Life Technologies and Expression Analysis (LTEA) Assay for Pyruvate Dehydrogenase Kinase 4 (PDK4) using HepaRG (AID 2283525). The procedure, abridged:
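In this multiplexed human HepaRG expression assay, cells are treated 48 h with test chemicals across an eight-point range starting at 100 uM. PDK4 mRNA changes, normalized to ACTB/GAPDH/POLR2A, are fitted in both directions relative to vehicle.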

Read-out in assay [9]: matrix metalloproteinase-3 (MMP3), MMP3 (gene 4314)
The assay is described as follows: LTEA_HepaRG_MMP3: Life Technologies and Expression Analysis (LTEA) Assay for matrix metalloproteinase-3 (MMP3) using HepaRG (AID 2283519). The procedure, abridged:
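HepaRG, human; 48 h dosing, 8 conc. (max 100 uM, half-log), duplicate, 0.5% DMSO. Readout: MMP3 transcript by Fluidigm TaqMan qRT-PCR, ACTB/GAPDH/POLR2A-normalised. Gain or loss fitted vs DMSO.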

Read-out in assay [10]: Nuclear factor NF-kappa-B p105 subunit (Homo sapiens) (UniProt P19838)
Description: LTEA_HepaRG_NFKB1: Life Technologies and Expression Analysis (LTEA) Assay for Nuclear Factor Kappa B Subunit 1 (NFKB1) using HepaRG (AID 2283521). Summed up: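 Differentiated human HepaRG cells in serum-free induction medium with 0.5% DMSO were exposed for 48 h to eight half-log concentrations, top 100 uM, in duplicate. NFKB1 mRNA measured by Fluidigm TaqMan qRT-PCR, normalised to ACTB, GAPDH and POLR2A; bidirectional fit versus DMSO.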

Each structure is given as a SMILES string. Calls of active or inactive are those of the source. How the source made its calls: active means hit-call score of the fitted dose curve at least 0.9, where 1 is the maximum; inactive means score below 0.9.

Sequence of Nuclear factor NF-kappa-B p105 subunit (Homo sapiens) (P19838 whole entry, looked up): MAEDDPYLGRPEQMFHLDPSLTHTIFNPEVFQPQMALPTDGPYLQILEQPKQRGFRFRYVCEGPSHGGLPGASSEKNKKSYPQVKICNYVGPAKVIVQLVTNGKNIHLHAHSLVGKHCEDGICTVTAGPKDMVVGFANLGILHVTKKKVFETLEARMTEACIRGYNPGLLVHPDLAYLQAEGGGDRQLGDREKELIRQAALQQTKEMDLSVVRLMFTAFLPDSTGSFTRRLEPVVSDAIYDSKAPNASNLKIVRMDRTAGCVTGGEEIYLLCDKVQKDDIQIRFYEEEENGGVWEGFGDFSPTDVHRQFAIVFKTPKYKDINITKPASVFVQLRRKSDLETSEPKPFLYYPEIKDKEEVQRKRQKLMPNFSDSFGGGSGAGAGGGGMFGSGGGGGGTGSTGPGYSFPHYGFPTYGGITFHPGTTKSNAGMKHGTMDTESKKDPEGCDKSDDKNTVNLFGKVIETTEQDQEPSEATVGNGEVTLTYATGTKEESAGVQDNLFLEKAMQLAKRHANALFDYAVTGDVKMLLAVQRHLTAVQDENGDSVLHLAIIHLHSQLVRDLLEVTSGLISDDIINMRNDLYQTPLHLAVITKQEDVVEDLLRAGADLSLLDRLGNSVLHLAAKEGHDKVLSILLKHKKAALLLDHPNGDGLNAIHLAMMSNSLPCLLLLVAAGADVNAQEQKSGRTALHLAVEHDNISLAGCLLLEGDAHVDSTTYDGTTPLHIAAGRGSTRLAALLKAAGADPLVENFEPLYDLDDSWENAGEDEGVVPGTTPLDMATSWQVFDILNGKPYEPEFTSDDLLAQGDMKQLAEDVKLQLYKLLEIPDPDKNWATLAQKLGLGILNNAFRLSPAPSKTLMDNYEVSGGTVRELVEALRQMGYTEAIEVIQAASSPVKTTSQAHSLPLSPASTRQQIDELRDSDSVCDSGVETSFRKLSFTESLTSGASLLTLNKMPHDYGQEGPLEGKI

In general, AC50 refers to the concentration giving half of the maximal activity seen. Take `Cc1cc(-c2ccc(N)c(C)c2)ccc1N`: the call in assay [1], in assay [2], in [3], in assay [5] and in [6] was inactive. For the same compound, the AC50 in assay [4] was 33.7 µM (active); in assay [7] it was 50 µM (active); in assay [8], 9.92 µM (active).
Consider `CCOP(=S)(OCC)SCSC(C)(C)C`, for which the outcome in assay [1], in assay [2], in [3], in assay [9], in assay [5] and in assay [6] was inactive. Besides, the result in assay [7] was inactive. In addition, the AC50 in [4] is 50 µM (active); in [8], 18 µM (active).
As to `CC#Cc1cc(C)nc(Nc2ccccc2)n1`, the AC50 in assay [1] was 21.7 µM (active); in [3], 28.4 µM (active); in [4], 13.1 µM (active); in assay [7], 26.4 µM (active); in assay [8] it was 19.2 µM (active). Moreover, the result in assay [2], in assay [10], in [5] and in assay [6] was inactive.
Regarding `Cc1ccccc1[N+](=O)[O-]`, the call in [1], in assay [2], in assay [3], in assay [9], in [4] and in assay [10] was inactive. The outcome in assay [5], in [6], in [7] and in [8] was inactive.
For `CN(C)c1nc(=O)n(C2CCCCC2)c(=O)n1C`, the compound was classed as inactive in assay [1], in assay [2], in assay [3], in assay [4], in [5] and in [6]. Also, the outcome in assay [7] and in assay [8] was inactive.
For `ClC(Cl)=C(c1ccc(Cl)cc1)c1ccc(Cl)cc1`, the call in [1], in assay [2], in assay [3], in assay [4], in [10] and in assay [5] was inactive. For the same compound, the compound was called inactive in assay [6] and in [7].
`CCCCCCCCCC[N+](C)(C)CCCCCCCCCC`: the outcome in assay [1], in [2], in assay [3], in assay [10] and in assay [5] was inactive. Also, the AC50 is 94 µM (active) in assay [9]; 50 µM (active) in [4]; 83.2 µM (active) in assay [6]; 61.5 µM (active) in assay [7]; 82.5 µM (active) in assay [8].
`Cc1cccc([N+](=O)[O-])c1`: the call in [1], in assay [3], in assay [9], in assay [4], in [10] and in assay [5] was inactive. The compound was called inactive in [6], in [7] and in assay [8].
In the case of `C1CC2OC2CC1C1CO1` (centres undefined), the compound was classed as inactive in [1], in assay [3], in [9], in assay [4], in [10] and in [5]. Besides, the outcome in assay [6], in [7] and in assay [8] was inactive.
With `C=CC(=O)NCNC(=O)C=C`, the result in [1], in [2], in [3], in assay [9], in assay [4] and in assay [10] was inactive. The compound was classed as inactive in assay [5], in [6] and in [8]. Also, the AC50 in assay [7] is 30.6 µM (active).
With `CC(C)(O)C(=O)Nc1ccc([N+](=O)[O-])c(C(F)(F)F)c1`, the call in assay [1], in [2], in [6], in assay [7] and in assay [8] was inactive. The AC50 in assay [3] is 0.0308 µM (active); in assay [4], 25 µM (active); in [5], 0.0226 µM (active).
With `c1ccc(-c2ccccc2)cc1`, the result in assay [1], in assay [2], in assay [3], in assay [4], in assay [10] and in assay [5] was inactive. In addition, the call in [6], in assay [7] and in [8] was inactive.
As to `ClC1=C(Cl)[C@]2(Cl)[C@@H]3[C@H]4C[C@H]([C@@H]5O[C@H]45)[C@@H]3[C@@]1(Cl)C2(Cl)Cl`, the AC50 in assay [1] is 31.6 µM (active); in assay [3], 11 µM (active); in assay [7], 31.7 µM (active). The result in assay [2], in assay [9], in assay [4], in [10], in [5] and in assay [6] was inactive. In [8], the call was inactive.
For `C[C@]12CCC(=O)C=C1CC[C@@H]1[C@@H]2CC[C@@]2(C)[C@H]1CC[C@]2(C)O`, the AC50 in [1] is 45.8 µM (active); in [4] it was 2.07 µM (active); in assay [7], 45.8 µM (active); in [8] it was 45.8 µM (active). For the same compound, the compound was classed as inactive in [2], in assay [3], in assay [5] and in [6].
Turning to `Cc1ccccc1O`, the call in assay [1], in assay [3], in assay [9], in assay [4], in assay [10] and in assay [5] was inactive. Further, the compound was classed as inactive in [6], in assay [7] and in assay [8].
